Compound activity as filed in PubChem BioAssay.
Rows were chosen to be rich in hits. Some 2.1% of all compounds tested hit in one or more screens of this group.
Abeta rescue = qHTS for compounds that reverse cellular toxicity of Amyloid beta (A-beta) peptide in yeast: Primary Screen; yeast expressing A-beta42, growth rescue, OD600, 48 h; response scale: 0% DMSO, 100% iron-clioquinol control; Potency, µM (top dose mostly 46.1 µM), actives largely listed as activators; 410,000 tested, 0.063% active; AID 1347071, 2019; note: nearly all actives have a fitted effect of over 55% in size
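Yeast growth medium received pinned compounds, then yeast cells expressing toxic A-beta were added; plates incubated at 30 C for 48 hr. Growth read as absorbance at 600 nm, normalized to DMSO and equimolar FeCl3 plus clioquinol controls.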
aSyn rescue = qHTS of alpha-syn Inhibitors; Yeast expressing alpha-synuclein, growth rescue, BacTiter-Glo, 24 h; Potency, µM (doses to about 46.1 µM), without a hit: at the highest dose growth rescue (activation), hits mostly activators; 370,000 tested, 0.14% active; AID 652106, 2013; note: % of control where 0% means no effect; nearly all actives have a fitted effect of over 65% in size
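Rescue of yeast growth: cells expressing toxic alpha-synuclein, induced in galactose at OD600 0.02, incubated with compound 24 h at 30 C. ATP luminescence quantified growth; inhibitors of toxicity appear as activators.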
TDP-43 yeast inh = qHTS of TDP-43 Inhibitors | TDP-43 expressing yeast growth rescue, BacTiter-Glo, 24 h | Potency, µM (doses to about 46.1 µM), for inactives: at the top dose growth rescue (activation), usual class: activators | 410,000 tested, 1.8% active | AID 652104, 2013; note: % of control where 0% means no effect; nearly all actives have a fitted effect of over 50% in size
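In this qHTS, compounds that restore growth of yeast expressing TDP-43 appear as activators. Cells (OD600=0.02, galactose medium, raffinose-pregrown) are incubated with compound 24 hr at 30 deg C and growth is quantified by BacTiter-Glo.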
FUS yeast rescue = qHTS for Suppressors of FUS Proteinopathy: Primary screen using FUS-linked yeast assay; 390,000 tested, 0.24% active; AID 1347120, 2019; S. cerevisiae FUS-expressing, growth rescue, OD600, 24 h; Potency, µM (highest dose often 76.6 µM), most hits filed as activators;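 note: plate controls were DMSO vehicle for no effect and reference control for full effect; nearly all actives have a fitted effect of over 55% in size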
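S. cerevisiae expressing FUS from galactose induction served as the toxicity model. Growth after 24hr at 30C, read as absorbance at 600 nm, indicates suppression of toxicity; compounds dosed at several concentrations.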
The depositor's hits bear a star; i = inactive; u = inconclusive; x = no result shown; ! = not active in a repeat; [ ] = dose if it differs, or a comment. Calls come from the whole dose curve; as a rule, active = well fitted curve in the direction sought with a large enough effect; inconclusive = small, poorly fitted or top-dose-only effect, or another doubt; inactive = no such curve, though single readings can be large; an effect the other way counts as inactive or inconclusive. Potency is the fitted concentration of half-maximal effect.

SMILES	Abeta rescue	aSyn rescue	TDP-43 yeast inh	FUS yeast rescue
Clc1cccc(Cc2c(-c3cccc(Br)c3)nc3c4ccccc4ccn23)c1	i	-3.4%	20.1%	i
COC(=O)[C@]12C[C@H](CC(=O)NCc3ccccc3)C(=O)N(Cc3ccc(Cl)cc3Cl)C1=C[C@H](C1CCCC1)O[C@@H]2C	x	x	x	i
Cc1ccc(S(=O)(=O)N2CCC(c3nc4ccccc4o3)CC2)s1	x	x	x	i
COc1ccccc1-c1nn2c(C3COc4ccccc4O3)nnc2s1 (stereo unspecified)	i	x	10µM*	i
O=C(COCc1cc(-c2ccc3c(c2)OCO3)on1)NCc1ccccc1Cl	i	x	28.2µM*	i
COCCCNc1ccn2nc(-c3ccc(Cl)cc3)cc2n1	i	-14.1%	11.2µM*	i
Nc1cc(N2CCOCC2)c(Cl)cc1[N+](=O)[O-]	i	-0.5%	20µM*	i
COc1ccc(C(=O)C[n+]2cccc3cc(Cl)ccc32)cc1	x	0.8%	x	x
CC(C)Oc1ccc(S(=O)(=O)N2CCCCCC2)c2ccccc12	x	x	x	i
O=C(O)/C=C/C(=O)Nc1cccc2c1-c1ccccc1C2=O	i	-13.7%	20µM*	x
O=C1CCC2(CCC(c3ccccc3)CC2)N1CC[C@@H](O)c1ccccc1 (stereo partly specified)	x	x	x	i
CC(C)(C)c1ccc(-n2nc(C(N)=O)c(O)cc2=O)cc1	i	9.0%	16.2%	i
CCc1ccc2oc(-c3ccc(NC(C)=O)cc3)nc2c1	i	-31.2%	3.55µM*	i
COc1ccc(CSc2nnc(SCc3ccccc3)s2)cc1	x	x	x	i
N#CC(CC(=O)c1ccc(F)cc1)c1ccc2c(c1)OCO2 (stereo unspecified)	i	11.3%	11.2µM*	i
CC(=O)c1cc(-c2ccc(-c3ccccc3)c(F)c2)c(=O)n2c1CCC2	x	x	x	i
Nc1nc(N)c2c(Oc3ccc(F)cc3)cccc2n1	x	8.0%	x	x
NS(=O)(=O)c1ccc(NC(=O)CN2CCN(c3ccc(F)cc3)CC2)cc1	i	x	11.5%	i
C[C@H]1[C@@H](OC(=O)Nc2ccccc2Cl)CC[C@@]23CCCN2C(=O)CCC[C@@H]13	x	x	x	i
CC(C)(C)c1ccc(C(=O)O/N=C(\N)c2ccccc2)cc1	i	-48.8%	3.16µM*	i
O=C(c1ccco1)N1CCN(C(=O)c2ccc(-c3ccccc3Cl)o2)CC1	i	-2.9%[1.84 µM]	14.1µM*	i
O=C(Cc1ccccc1)Nc1c(C(=O)c2ccccc2)oc2ccccc12	i	x	15.0%	i
NC(=O)c1ccccc1N/C=C/C(=O)c1ccc(F)cc1	i	7.5%	u	i
O=C(COc1ccccc1C(=O)Nc1ccccc1)Nc1ccc(-c2ccccc2)cc1	x	1.9%	x	x
CC1(C(=O)NCc2ccc3c(c2)OCO3)CCN1C(=O)C1(c2ccc(Cl)cc2)CC1 (stereo unspecified)	i	8.0%	25.1µM*	i
SMILES	Abeta rescue	aSyn rescue	TDP-43 yeast inh	FUS yeast rescue
CC(C)Oc1ccc(C(=O)N2CCC(c3nc4ccccc4s3)CC2)cc1	i	x	3.8%	i
CCN(CC)C(=O)CC[C@H]1CC[C@]2(CCCN(CC3CC3)C2)O1	x	x	x	i
O=C(O)c1ccc(NCc2cccc(Br)c2)cc1	i	u	11.2µM*	i
CC(=O)c1cccc(NC(=O)CCc2c(C)nc3c(c(C)nn3-c3ccccc3)c2C)c1	i	x	6.31µM*	i
CC(NCc1ccco1)C(=O)N1CCOCC1 (stereo unspecified)	x	x	x	i
c1ccc(CCSc2nnc(-c3cccnc3)n2Cc2ccccc2)cc1	x	x	x	i
COc1cccc(NC(=O)Nc2nc3ncccn3c2-c2ccc(F)c(F)c2)c1	x	x	x	i
Cc1cccc(CNC(=O)Cc2csc3ccccc23)c1	i	20µM*	u	i
O=c1onc(-c2ccc(Cl)cc2)n1Cc1ccc(F)cc1	i	3.0%	17.8µM*	x
CC(C)C[C@H]1COCCS(=O)(=O)N1Cc1cccc(C(F)(F)F)c1	i	0.4%	14.1µM*	i
CCOC(=O)CSc1nc2cc(OC)c(OC)cc2cc1C#N	x	-0.5%	x	x
Cc1ccc(NC(=O)C2CCCN(c3nnc(-n4cccc4)s3)C2)c(C)c1 (stereo unspecified)	x	x	x	i
CC(=O)c1ccccc1NC(=O)COC(=O)C1CCCN1S(=O)(=O)c1ccccc1F (stereo unspecified)	i	14.1µM*	16.7%	i
CN(C(=O)c1cnc(N2CCN(c3ncccn3)CC2)c2ccccc12)c1ccc(Cl)cc1	u	11.0%	10µM*	i
CC(/C=N/n1c(-c2ccco2)n[nH]c1=S)=C\c1ccccc1	i	9.5%	17.8µM*	i
C=CC[C@@H](CC(=O)N[C@@H](CO)Cc1ccccc1)C(=O)N[C@H](C)COC(=O)[C@@H](CC=C)Cc1ccc(F)cc1	i	0.1%	14.5%	i
CN1CCN(c2nc(C(N)=O)cc(-c3ccccc3)n2)CC1	i	3.1%	-2.8%	i
COc1ccc(Br)cc1CNC(=O)CCC(=O)N1CCSc2ccccc21	i	-1.1%	22.4µM*!	u
CC(=O)Oc1ccc2c(c1)CCC1C2CCC2(C)C(OC(C)=O)CCC12 (stereo unspecified)	i	-16.1%	31.6µM*	u
Clc1ccc(N2CCN(c3ccnc(Cl)n3)CC2)cc1	i	u	17.8µM*	i
COc1ccc(S(=O)(=O)Cc2ccc(C(=O)N3CCN(c4cc(C)ccc4C)CC3)o2)cc1	i	0.1%	u	u
COc1ccccc1CN=c1c([N+](=O)[O-])nn(-c2ccc3c(c2)OCCO3)n1O	i	5.6%	17.8µM*	i
O=C(O)CC(CC(=O)O)c1ccc2c(c1)OCO2	x	0.0%	x	x
COc1cccc(-c2nc(CCl)cs2)c1	i	-7.6%	11.2µM*	i
Nc1c2c(nc3sc4c(c13)CCCC4)-c1ccccc1CC2	i	-6.6%	2.51µM*	i
Cc1cc(C(=O)O)c(C)o1	x	x	x	i
O=C(Nc1nccs1)c1cc(-c2ccccc2)nc2ccccc12	i	-20.1%	14.1µM*	i
CC(=O)c1cccc(Nc2cc(C)nc3nc(-c4ccccc4C)nn23)c1	i	x	11.2µM*	i
